The list is not random: actives were taken first. Their share in the collection is about 15%.
DT40 TDP1 no CPT – qHTS for Inhibitors of human tyrosyl-DNA phosphodiesterase 1 (TDP1): qHTS in cells in absence of CPT; DT40 Tdp1-/- hTDP1 cells, no CPT, ATP luminescence, 48 h; Potency, µM (series often up to 46.2 µM), most hits filed as inhibitors; actives 15% (n = 420,000); note: nearly all actives have a fitted effect of over 55% in size
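Seeded 400 DT40-hTDP1 cells/well (vehicle DMSO, no 20 nM CPT); pinned compounds; ≥48 hr at 37 °C; CellTiter-Glo luminescence as viability measure.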
12-LOX inh – inhibitors of human 12S-lipoxygenase ALOX12; purified 12hLO, xylenol orange hydroperoxide absorbance; Potency, µM (highest dose often 108 µM), actives largely listed as inhibitors; actives 1.1% (n = 580,000)
Target sequence (P18054 whole entry, looked up): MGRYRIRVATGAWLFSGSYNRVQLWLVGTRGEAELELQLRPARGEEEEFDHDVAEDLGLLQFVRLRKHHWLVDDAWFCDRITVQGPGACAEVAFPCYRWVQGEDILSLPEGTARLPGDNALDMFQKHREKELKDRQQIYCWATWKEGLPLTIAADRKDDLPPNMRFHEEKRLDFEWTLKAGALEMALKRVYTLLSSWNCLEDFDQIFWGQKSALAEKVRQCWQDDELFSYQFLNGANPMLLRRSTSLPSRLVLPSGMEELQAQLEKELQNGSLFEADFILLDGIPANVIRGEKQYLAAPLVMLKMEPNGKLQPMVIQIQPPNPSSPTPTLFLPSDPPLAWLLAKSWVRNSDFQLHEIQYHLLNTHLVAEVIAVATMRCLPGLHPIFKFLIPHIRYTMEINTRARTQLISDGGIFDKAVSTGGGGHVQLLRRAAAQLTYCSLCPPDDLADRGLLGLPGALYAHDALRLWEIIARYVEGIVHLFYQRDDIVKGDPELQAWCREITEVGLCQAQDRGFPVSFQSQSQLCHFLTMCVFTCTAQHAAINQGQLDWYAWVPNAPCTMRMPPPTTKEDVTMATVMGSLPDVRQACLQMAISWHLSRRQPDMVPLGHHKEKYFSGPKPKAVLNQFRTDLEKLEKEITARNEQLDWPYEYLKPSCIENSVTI
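Purified human 12hLO (150 nM final) in 25 mM Hepes, 0.01% Triton X-100, pH 7.0 was preincubated 15 min at room temperature with compound. Then 40 uM arachidonic acid was added, 30 min. Hydroperoxide was read by Fe-XO absorbance ratio 573/405 nm.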
DT40 TDP1 CPT – growth inhibition of DT40 Tdp1-/-;hTDP1 cells with camptothecin (screen for TDP1 inhibitors). AID 686979. chicken DT40 Tdp1-/-;hTDP1 cells + 20 nM CPT, ATP luminescence, 48 h. Potency, µM (series often up to 46.2 µM), actives largely listed as inhibitors. actives 12% (n = 420,000); note: nearly all actives have a fitted effect of over 55% in size
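Cell growth measured by CellTiter-Glo luminescence after a minimum 48 h, 37 C compound exposure with 20 nM CPT in Tdp1-knockout DT40 cells stably expressing hTDP1, seeded 400/well; qHTS titration format.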
VP16 counter – Gal4-VP16 reporter inhibition counter-screen. Drosophila S2 Gal4-VP16 UAS-luciferase, luminescence, 20 h. actives 3.5% (n = 310,000). Potency, µM (top dose mostly 53.6 µM), actives largely listed as inhibitors;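 note: Gal4-VP16 expression switched on by copper sulfate through the metallothionein promoter; nearly all actives have a fitted effect of over 50% in size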
ELG1 repair inh – blocks ELG1-dependent DNA repair in HEK293T cells; Potency, µM (doses to about 46.1 µM), actives largely listed as inhibitors; HEK293T ELG1-luciferase reporter, luminescence, 16 h; DNA damage induced by 5-fluorouridine; AID 504467; actives 2.3% (n = 330,000); note: nearly all actives have a fitted effect of over 55% in size
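DMSO vehicle served as the neutral condition. Each well held 2,000 cells given 5-fluorouridine plus compound; after 16 hr at 37 °C/5% CO2, ONE-Glo was added and luciferase measured 30 min later.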
RORg inh – blocks mouse ROR gamma transcriptional activity; actives 5.4% (n = 310,000); AID 2551; Potency, µM (series often up to 53.6 µM), actives largely listed as inhibitors; Drosophila S2 Gal4-RORgamma UAS-luciferase reporter, 20 h; P51450; note: nearly all actives have a fitted effect of over 60% in size
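Schneider cells (Drosophila), stable Gal4 DBD–ROR gamma + UAS-luc; 1 hr cmpd preincubation; Cu2+ induction 700 uM final; 20 hr ambient; luminescence.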
Numbers stand for hits; – = inactive; ? = inconclusive; · = no result given; [ ] = dose if it differs, or a comment. Calls come from the whole dose curve; as a rule, active = well fitted curve in the direction sought with a large enough effect; inconclusive = small, poorly fitted or top-dose-only effect, or another doubt; inactive = no such curve, though single readings can be large; an effect the other way counts as inactive or inconclusive.

SMILES | DT40 TDP1 no CPT | 12-LOX inh | DT40 TDP1 CPT | VP16 counter | ELG1 repair inh | RORg inh
CCCNC(=O)c1noc2c1CCc1ccccc1-2 | – | – | – | – | ? | –
CC(CCc1ccccc1)NC(=O)C1CCN(C(=O)c2sccc2-n2cccc2)CC1 (centres undefined) | 21µM | – | ? | – | ? | –
CCOC(=O)c1[nH]c2ccc(OCC)cc2c1NC(=O)CN1CCC2(CC1)OCCO2 | ? | – | ? | – | 8.2µM | –
COCC[C@]1(O)CCN(C(=O)CCCc2cccs2)C[C@H]1C | · | – | · | · | · | ·
CN1/C(=C\C(=O)Nc2cccc(Cl)c2)C(C)(C)c2ccccc21 | 23.1µM | – | ? | ? | – | ?
COc1ccc(S(=O)(=O)N2CCCC2C(=O)Nc2nnc(-c3cccnc3)s2)cc1 (centres undefined) | – | 40µM | – | – | ? | ?
CC(C)C(NC(=O)c1ccccc1I)c1cccs1 (centres undefined) | · | – | · | · | · | ·
Cc1ccccc1OCCn1c(CCNC(=O)C2CCCCC2)nc2ccccc21 | 18µM | – | ? | · | · | ·
COc1ccccc1C(=O)Nc1ccc2nc(N3CCC(C)CC3)cc(C)c2c1 | 16µM | – | ? | · | · | ·
Cc1occc1C(=O)NNC(=S)Nc1ccccc1 | – | – | – | – | ? | 14µM
COc1cc(/C=N/NC(=O)COc2ccc([N+](=O)[O-])cc2)ccc1OCC(=O)N1CCOCC1 | 16µM | – | – | – | – | –
CC1CCCN(C(=O)COc2ccc(-c3ccccc3)cc2)C1 (centres undefined) | 15µM | – | ? | ? | – | ?
CC[C@@H](C)[C@H](NS(=O)(=O)c1cccc2ccccc12)C(=O)N[C@H](C=O)Cc1c[nH]c2ccccc12 | 5.3µM | ? | 5.9µM | · | · | ·
COc1ccc(CONS(=O)(=O)c2ccc(NC(C)=O)cc2)cc1Cl | ? | – | 20.6µM | – | – | –
COc1ccccc1Cc1c(-c2ccccc2)nc2ccc(Br)cn12 | 13µM | ? | 14.6µM | · | · | ·
CC(C)NC(=S)N/N=C/c1cccs1 | 0.82µM | – | 0.92µM | 1.1µM | – | 0.79µM
O=C(CC1CCCC1)N1CCN(S(=O)(=O)c2cccc(Br)c2)CC1 | ? | – | 18µM | · | · | ·
Cc1ccc(C)c(N2CCN(C(=O)c3cc4sccc4n3C)CC2)c1 | ? | – | ? | ? | ? | –
COc1ccc(OC)c(CCNc2ncnc3onc(C)c23)c1 | 5.2µM | – | 7.3µM | · | · | ·
COc1ccc(CNC(=O)c2cc(-c3ccc(C)cc3)nc3n[nH]c(-c4ccc(Br)cc4)c23)cc1 | – | – | – | · | · | ·
CCCCN1CC(c2nc3ccccc3n2Cc2cccc3ccccc23)CC1=O (centres undefined) | · | – | · | · | · | ·
Cc1ccc(/C=N/Nc2cc(C)nc(N3CCOCC3)n2)cc1 | ? | – | – | – | ? | –
CC(C)Oc1ccc(CNC(=O)C2CCN(C(=O)c3sccc3-n3cccc3)CC2)cc1 | ? | – | – | · | · | ·
O=C(/C=C\c1ccco1)Nc1cc([N+](=O)[O-])ccc1F | 1.64µM | ? | 2.06µM | – | – | –
N=c1c(C(=O)NCc2ccccc2)cc2c(=O)n3ccccc3nc2n1CCCN1CCOCC1 | ? | – | – | – | – | –
SMILES | DT40 TDP1 no CPT | 12-LOX inh | DT40 TDP1 CPT | VP16 counter | ELG1 repair inh | RORg inh
Cc1ccc(-n2nc3c(N4CCC(C(=O)NCc5ccccc5C)CC4)nnc(C)c3c2C)cc1 | ? | · | 13µM | ? | – | 13µM
Cc1ccc(OCC(=O)Nc2nnc(SCc3cc(=O)n4cc(C)ccc4n3)s2)cc1 | – | – | – | · | · | ·
COCCC1(NC(=O)C2CC2)CCN(S(C)(=O)=O)CC1 | · | – | · | · | · | ·
COc1ccc(CC(=O)Nc2ccc3nc(Nc4cccc(Cl)c4)cc(C)c3c2)cc1 | 5.8µM | ? | 6.5µM | · | · | ·
C[C@@H]1CC=C[C@H]2[C@H]1C(=O)N(Cc1ccccc1)[C@H]2c1ccc(-c2ccc(F)cc2)cc1F | 13µM | – | 16µM | – | – | –
COc1cc(-c2nnc3sc(Cc4ccccc4)nn23)cc(OC)c1OC | ? | ? | 20.6µM | – | – | –
Cc1c(OC(C)C(=O)NCc2ccccn2)ccc2c3c(c(=O)oc12)CCCC3 (centres undefined) | ? | – | 13µM | – | ? | –
COc1ccc2cc(C(=O)N(C)Cc3ccc(C(N)=O)cc3)[nH]c2c1 | · | – | · | · | · | ·
COc1ccc(/C(N)=N/OC(=O)c2ccc3c(c2)OCO3)cc1OC | ? | – | 21µM | – | ? | –
Cc1onc(-c2ccccc2)c1C(=O)NC(=S)NNC(=O)c1ccccc1O | 3.3µM | ? | 3.7µM | – | – | –
CC(=O)Nc1ccc(NC(=O)C2(C)CC2(Cl)Cl)cc1 (centres undefined) | 18µM | – | ? | – | – | –
CCc1c(C)sc(NC(=O)c2cccc(F)c2)c1C#N | · | – | · | · | · | ·
Cc1ccccc1CS(=O)(=O)CCC(=O)NCCN1CCN(c2cccc(Cl)c2)CC1 | 15µM | – | 23µM | – | – | ?
C/C(=N\Nc1ccc(C)c(Cl)c1)c1cccnc1 | – | 4.5µM | – | – | ? | –
COc1ccccc1NC(=O)Cn1nc(-c2cccc([N+](=O)[O-])c2)c2ccccc2c1=O | · | – | · | · | · | ·
COCCN1CC(CO)C2(CCN(C(=O)Cc3ccccc3C)CC2)C1 (centres undefined) | · | – | · | · | · | ·
O=C1CCCCC(C(=O)NCCc2ccncc2)N1 (centres undefined) | · | – | · | · | · | ·
COc1ccc(OC)c(-c2nc(CN3CCCC(C(C)(C)O)C3)c(C)o2)c1 (centres undefined) | · | – | · | · | · | ·
CN(C)c1ccc(C=c2c3ccccc3n3c2c2c([n+]3C)CCCC2)cc1 | 0.33µM | ? | 0.41µM | · | · | ·
C=C1C=C(C(F)F)n2ncc(C(=O)Nc3cccc(CC)c3)c2N1 | – | · | – | · | · | ·
Cc1cc(Nc2ccc(Cl)cc2)n2cnnc2n1 | – | – | – | · | · | ·
CCN(CC)C(=O)c1cccc(-c2ccc(OC)cc2)c1 | – | – | – | – | ? | –
COc1ccccc1-c1cn2c(n1)CO[C@@H](CNC1CCCC1)C2 | · | – | · | · | · | ·
CCc1nn2c(=O)cc(COC(=O)c3cccc(NC(=O)CCc4ccccc4)c3)nc2s1 | 6.51µM | ? | ? | · | · | ·
CN1CC2(CCN(C(=O)c3cccnc3N(C)C3CCCCC3)CC2)OC1=O | · | – | · | · | · | ·
COCCNc1ccc([N+](=O)[O-])cc1C(=O)Nc1cccc(C)n1 | ? | – | 13µM | – | ? | –
CCn1c(SCc2ccccc2Cl)nc(=O)c2c(C(=O)OC)cc(C3CC3)nc21 | 16µM | – | 12µM | · | · | ·
COc1ccc(NC(=O)C(=O)c2cn(CC(=O)N3CCCC3)c3ccccc23)cc1OC | 13µM | – | 16µM | – | – | –

Screening results (PubChem)
